# Source: PubChem BioAssay (EPA / NIEHS)
# Several values for one entry are separate records, joined by “and”; a condition that tells them apart may be missing. Identical values can stand only once. Where a structure was tested more than once in an assay, its records may differ in their call. Activity calls are given as the source filed them. The calls were made as follows: active = hit-call score of the fitted dose curve at least 0.9, where 1 is the maximum; inactive = score below 0.9.
# Columns and labels:
# [1] = BSK_BF4T_SRB: Viability Assessment in the BioMAP Diversity Plus: BF4T Assay (AID 2284274); conditions: primary human bronchial epithelial cells with fibroblasts;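 as to AC50: total cell protein by sulforhodamine B staining as a cytotoxicity measure; measured 24 h after compound addition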
# Outline: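 Cytotoxicity measured as total protein: cells fixed with 10% TCA, stained with 0.1% SRB, read at 560 nm. Bronchial epithelial/dermal fibroblast co-culture, 24 h after dosing, with positive-direction fitting relative to DMSO.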
# [2] = read-out: Interleukin-8 (IL8), CXCL8 (gene 3576); test: BSK_IMphg_IL8: BioMAP Diversity Plus: IMphg Assay for Interleukin-8 (IL8) Biomarker Activity (AID 2284277); conditions: primary human endothelial cells with macrophages
# Outline: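 IL-8 levels were measured by ELISA 24 h after dosing in primary human venular endothelial cell–macrophage cultures, referenced to DMSO; parallel SRB staining monitored overt cytotoxicity.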
# [3] = read-out: Intercellular Adhesion Molecule 1 (ICAM1), ICAM1 (gene 3383); test: BSK_BE3C_ICAM1: BioMAP Diversity Plus: BE3C Assay for Intercellular Adhesion Molecule 1 (ICAM1) Biomarker Activity (AID 2284278); conditions: primary human bronchial epithelial cells;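 as to outcome: cell-surface ICAM-1 protein level quantified by ELISA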
# Outline: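 ICAM-1 quantified by ELISA and fitted against DMSO baseline, 24 h post-dosing in BE3C cultures of primary human lung bronchial epithelial cells. Cytotoxicity checked in parallel cultures by total protein SRB staining.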
# [4] = read-out: Interferon-inducible T-cell alpha chemoattractant (ITAC), CXCL11 (gene 6373); test: BSK_BE3C_ITAC: BioMAP Diversity Plus: BE3C Assay for Interferon-inducible T-cell alpha chemoattractant (ITAC) Biomarker Activity (AID 2284279); conditions: primary human bronchial epithelial cells
# Outline: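 BE3C cells (human primary bronchial epithelium), 24 h compound exposure, I-TAC by ELISA, DMSO = negative control/baseline, positive fitting direction.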
# [5] = read-out: Interleukin-8 (IL8), CXCL8 (gene 3576); test: BSK_BE3C_IL8: BioMAP Diversity Plus: BE3C Assay for Interleukin-8 (IL8) Biomarker Activity (AID 2284280); conditions: primary human bronchial epithelial cells
# Outline: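 Dose human bronchial epithelial cells with chemical; incubate 24 h; quantify IL-8 by ELISA; fit response upward versus DMSO controls.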
# [6] = read-out: Epidermal growth factor receptor (EGFR), EGFR (gene 1956); test: BSK_BE3C_EGFR: BioMAP Diversity Plus: BE3C Assay for Epidermal growth factor receptor (EGFR) Biomarker Activity (AID 2284281); conditions: primary human bronchial epithelial cells
# Outline: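 ELISA read-out of EGFR levels on human bronchial epithelial primary cells collected 24 h post-dosing. DMSO served as negative control and baseline for gain-of-signal fitting.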
# KRT18 (gene 3875) = test: BSK_BE3C_Keratin818: BioMAP Diversity Plus: BE3C Assay for Keratin 818 Biomarker Activity (AID 2284282); conditions: primary human bronchial epithelial cells
# Outline: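 ELISA readout of Keratin 8/18 in human primary bronchial epithelial cultures after 24 h chemical exposure, DMSO baseline. Parallel SRB staining (0.1%, TCA-fixed, 560 nm) served as cytotoxicity check.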
# [7] = read-out: Matrix Metallopeptidase 9 (MMP9), MMP9 (gene 4318); test: BSK_BE3C_MMP9: BioMAP Diversity Plus: BE3C Assay for Matrix Metallopeptidase 9 (MMP9) Biomarker Activity (AID 2284283); conditions: primary human bronchial epithelial cells
# Outline: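 ELISA read-out of MMP-9 after 24 h compound exposure of human lung bronchial epithelial primary cells (BE3C). Fit in gain direction vs DMSO negative control; total protein by SRB in parallel cultures flagged overt cytotoxicity.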
# [8] = read-out: urokinase Plasminogen Activator (uPA), PLAU (gene 5328); test: BSK_BF4T_uPA: BioMAP Diversity Plus: BF4T Assay for urokinase Plasminogen Activator (uPA) Biomarker Activity (AID 2284275); conditions: primary human bronchial epithelial cells with fibroblasts
# Outline: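 uPA levels measured by ELISA at 24 hours in BF4T cultures (bronchial epithelial cells plus dermal fibroblasts) and compared with DMSO; cytotoxicity tracked in parallel cultures by sulforhodamine B staining.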
# [9] = read-out: Matrix Metallopeptidase 9 (MMP9), MMP9 (gene 4318); test: BSK_BF4T_MMP9: BioMAP Diversity Plus: BF4T Assay for Matrix Metallopeptidase 9 (MMP9) Biomarker Activity (AID 2284276); conditions: primary human bronchial epithelial cells with fibroblasts
# Outline: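 MMP-9 levels were measured by ELISA after 24 h exposure of bronchial epithelial cell/dermal fibroblast co-cultures, with DMSO as baseline. Parallel cultures were stained with 0.1% SRB after TCA fixation, read at 560 nm, to flag overt cytotoxicity.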
smiles,measurement,setting,value
O=C(O)C(F)(F)C(F)(F)C(F)(F)C(F)(F)C(F)(F)C(F)(F)C(F)(F)C(F)(F)C(F)(F)C(F)(F)C(F)(F)C(F)(F)C(F)(F)F,outcome,[1],inactive
same,outcome,[2],inactive
same,outcome,[3],inactive
same,AC50,[4],25.9 nM (active)
same,outcome,[4],inactive
same,outcome,[5],inactive
same,outcome,[6],inactive
same,outcome,KRT18 (gene 3875),inactive
same,AC50,[7],675 nM (active)
same,outcome,[7],inactive
O=C(O)C=C(C(F)(F)F)C(F)(F)F,outcome,[1],inactive
same,outcome,[8],inactive
same,AC50,[2],6.29 µM (active) and 10.8 µM (active)
same,outcome,[3],inactive
same,outcome,[4],inactive
same,outcome,[5],inactive
same,outcome,[6],inactive
same,outcome,KRT18 (gene 3875),inactive
same,AC50,[7],10800 nM (active)
same,outcome,[7],inactive
FC(F)(F)C(F)(F)C(F)(F)C(F)(F)C(F)(F)C(F)(F)CC1CO1 (centres undefined),outcome,[1],inactive
same,outcome,[8],inactive
same,outcome,[2],inactive
same,outcome,[3],inactive
same,outcome,[4],inactive
same,outcome,[5],inactive
same,outcome,[6],inactive
same,outcome,KRT18 (gene 3875),inactive
same,outcome,[7],inactive
FC(F)(F)C(F)(F)C(F)(F)C(F)(F)C(F)(F)C(F)(F)C(F)(F)I,outcome,[1],inactive
same,outcome,[9],inactive
same,outcome,[2],inactive
same,outcome,[3],inactive
same,outcome,[4],inactive
same,outcome,[5],inactive
same,outcome,[6],inactive
same,outcome,KRT18 (gene 3875),inactive
same,outcome,[7],inactive
O=C(O)C(F)(F)C(F)(F)C(F)(F)C(F)(F)C(F)(F)C(F)(F)C(F)(F)C(F)(F)Cl,AC50,[1],36.9 µM (active) and 39.9 µM (active)
same,AC50,[8],45.3 µM (active) and 46.1 µM (active)
same,AC50,[9],37.1 µM (active) and 30 µM (active)
same,outcome,[2],inactive
same,AC50,[3],45.1 µM (active) and 45.8 µM (active)
same,AC50,[4],40.8 µM (active) and 23.3 µM (active)
same,AC50,[5],38 µM (active) and 30 µM (active)
same,AC50,[6],13.6 µM (active) and 11.5 µM (active)
same,AC50,KRT18 (gene 3875),48.7 µM (active) and 56 µM (active)
same,AC50,[7],42.9 µM (active) and 40.4 µM (active)
FC1CC(F)(F)C(F)(F)C1(F)F (centres undefined),outcome,[1],inactive
same,outcome,[8],inactive
same,outcome,[2],inactive
same,outcome,[3],inactive
same,outcome,[4],inactive
same,outcome,[5],inactive
same,outcome,[6],inactive
same,outcome,KRT18 (gene 3875),inactive
same,outcome,[7],inactive
FC(F)(Br)C(F)(F)C(F)(F)C(F)(F)C(F)(F)C(F)(F)Br,outcome,[1],inactive
same,outcome,[9],inactive
same,outcome,[2],inactive
same,outcome,[3],inactive
same,outcome,[4],inactive
same,outcome,[5],inactive
same,outcome,[6],inactive
same,outcome,KRT18 (gene 3875),inactive
same,outcome,[7],inactive
OCC(F)(F)C(F)(F)C(F)(F)C(F)F,outcome,[1],inactive
same,outcome,[8],inactive
same,outcome,[2],inactive
same,outcome,[3],inactive
same,outcome,[4],inactive
same,AC50,[5],14.5 µM (active)
same,outcome,[5],inactive
same,outcome,[6],inactive
same,outcome,KRT18 (gene 3875),inactive
same,outcome,[7],inactive
O=C(O)C(F)(F)C(F)(F)C(F)(F)F,outcome,[1],inactive
same,outcome,[8],inactive
same,outcome,[9],inactive
same,outcome,[2],inactive
same,outcome,[3],inactive
same,outcome,[4],inactive
same,outcome,[5],inactive
same,outcome,[6],inactive
same,outcome,KRT18 (gene 3875),inactive
same,outcome,[7],inactive
O=C(O)C(F)(F)C(F)(F)F,outcome,[1],inactive
same,outcome,[8],inactive
same,outcome,[2],inactive
same,outcome,[3],inactive
same,outcome,[4],inactive
same,AC50,[5],26.1 µM (active)
same,outcome,[5],inactive
same,outcome,[6],inactive
same,outcome,KRT18 (gene 3875),inactive
same,outcome,[7],inactive
O=P(O)(O)OCCC(F)(F)C(F)(F)C(F)(F)C(F)(F)C(F)(F)C(F)(F)F,outcome,[1],inactive
same,outcome,[9],inactive
same,outcome,[2],inactive
same,outcome,[3],inactive
same,outcome,[4],inactive
same,outcome,[5],inactive
same,outcome,[6],inactive
same,outcome,KRT18 (gene 3875),inactive
same,outcome,[7],inactive
O=C(O)C(F)(F)C(F)(F)OC(F)(F)F,outcome,[1],inactive
same,outcome,[8],inactive
same,outcome,[9],inactive
same,outcome,[2],inactive
same,outcome,[3],inactive
same,outcome,[4],inactive
same,outcome,[5],inactive
same,outcome,[6],inactive
same,outcome,KRT18 (gene 3875),inactive
same,outcome,[7],inactive
COC(=O)CCC(F)(F)C(F)(F)C(F)(F)C(F)(F)F,outcome,[1],inactive
same,outcome,[9],inactive
same,outcome,[2],inactive
same,outcome,[3],inactive
same,outcome,[4],inactive
same,outcome,[5],inactive
same,outcome,[6],inactive
same,outcome,KRT18 (gene 3875),inactive
same,outcome,[7],inactive
